Measurements from PubChem BioAssay AID1159580 (chemical genetic matrix, 2015).
The whole screen tested about 5,500 compounds, of which about 2,000 (36%) were called active. Roughly 18% stayed inconclusive and do not appear here. Cut-off read from the data, not from the text of the source: active = normalized growth mostly below about 0.91 (no sharp cut-off); inconclusive = no clear call, values can overlap the other calls; inactive = mostly above about 0.92. Some of the results follow.

Assay: chemical genetic growth profiling, strain panel (AID 1159580);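 note: tested at 20 µM; growth read once vehicle control cultures reached saturation at 30 °C; 1 = growth at the plate median or of vehicle wells; lower values mean less growth of the strain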
Conditions: growth OD

Measured: normalized growth

CC(=O)OCC1=C(C(=O)O)N2C(=O)[C@@H](NC(=O)CCCC(N)C(=O)O)C2SC1 (some centres not stated)
inactive: S. cerevisiae deletion strains, locus YJR075W, strain HOC1, hits give low values 1.05 | S. cerevisiae deletion strains, locus YKL009W, strain mrt4, hits give low values 0.996 | S. cerevisiae deletion strains, locus YKL068W, hits give low values 1 | S. cerevisiae deletion strains, locus YKL085W, strain MDH1 (second series), hits give low values 0.995 | S. cerevisiae deletion strains, locus YKL085W, strain MDH1, hits give low values 0.995 | S. cerevisiae deletion strains, locus YKL160W, strain elf1, hits give low values 0.998 | S. cerevisiae deletion strains, locus YKL190W, strain CNB1, hits give low values 1.01 | S. cerevisiae deletion strains, locus YKR001C, strain vps1, hits give low values 1.03 | S. cerevisiae deletion strains, locus YKR026C, strain gcn3, hits give low values 0.969 | S. cerevisiae deletion strains, locus YKR091W, strain srl3, hits give low values 0.999 | S. cerevisiae deletion strains, locus YLL001W, strain dnm1, hits give low values 0.973 | S. cerevisiae deletion strains, locus YLL026W, hits give low values 0.996 | S. cerevisiae deletion strains, locus YLL041C, strain sdh2, hits give low values 0.993 | S. cerevisiae deletion strains, locus YLR027C, strain aat2, hits give low values 0.998 | S. cerevisiae deletion strains, locus YLR039C, strain RIC1, hits give low values 1.02 | S. cerevisiae deletion strains, locus YLR058C, strain SHM2, hits give low values 1.02 | S. cerevisiae deletion strains, locus YLR102C, strain apc9, hits give low values 0.997 | S. cerevisiae deletion strains, locus YLR113W, strain HOG1, hits give low values 1.01 | S. cerevisiae deletion strains, locus YLR221C, strain rsa3, hits give low values 0.994 | S. cerevisiae deletion strains, locus YLR258W, strain gsy2, hits give low values 1.02 | S. cerevisiae deletion strains, locus YLR262C, strain YPT6 (second series), hits give low values 0.978 | S. cerevisiae deletion strains, locus YLR262C, strain YPT6, hits give low values 1.02 | S. cerevisiae deletion strains, locus YLR268W, strain sec22, hits give low values 1.01 | S. cerevisiae deletion strains, locus YLR320W, strain mms22, hits give low values 1.01 | S. cerevisiae deletion strains, locus YLR330W, strain CHS5, hits give low values 1.01 | S. cerevisiae deletion strains, locus YLR342W, strain FKS1 (second series), hits give low values 1.04 | S. cerevisiae deletion strains, locus YLR342W, strain FKS1, hits give low values 1.01 | S. cerevisiae deletion strains, locus YLR357W, strain rsc2, hits give low values 0.99 | S. cerevisiae deletion strains, locus YLR370C, strain arc18, hits give low values 1.01 | S. cerevisiae deletion strains, locus YLR371W, strain rom2, hits give low values 1.01 | S. cerevisiae deletion strains, locus YLR384C, strain iki3, hits give low values 0.994 | S. cerevisiae deletion strains, locus YLR418C, strain cdc73, hits give low values 1 | S. cerevisiae deletion strains, locus YML016C, strain PPZ1, hits give low values 1.01 | S. cerevisiae deletion strains, locus YML032C, strain rad52, hits give low values 1.02 | S. cerevisiae deletion strains, locus YML120C, strain ndi1, hits give low values 0.996 | S. cerevisiae deletion strains, locus YML124C, strain tub3, hits give low values 1 | S. cerevisiae deletion strains, locus YMR058W, strain fet3, hits give low values 0.994 | S. cerevisiae deletion strains, locus YMR078C, strain ctf18, hits give low values 1 | S. cerevisiae deletion strains, locus YMR125W, strain sto1, hits give low values 0.996 | S. cerevisiae deletion strains, locus YMR129W, hits give low values 0.988 | S. cerevisiae deletion strains, locus YMR205C, strain PFK2, hits give low values 1.02 | S. cerevisiae deletion strains, locus YMR223W, strain ubp8, hits give low values 1.04 | S. cerevisiae deletion strains, locus YMR231W, strain pep5, hits give low values 0.988 | S. cerevisiae deletion strains, locus YMR263W, strain SAP30, hits give low values 1.04 | S. cerevisiae deletion strains, locus YMR307W, strain GAS1, hits give low values 0.987 | S. cerevisiae deletion strains, locus YNL067W, strain RPL9B, hits give low values 1.01 | S. cerevisiae deletion strains, locus YNL071W, strain lat1, hits give low values 1.01 | S. cerevisiae deletion strains, locus YNL128W, strain TEP1, hits give low values 1.01 | S. cerevisiae deletion strains, locus YNL153C, strain GIM3, hits give low values 1.03 | S. cerevisiae deletion strains, locus YNL183C, strain NPR1, hits give low values 0.946 | S. cerevisiae deletion strains, locus YNL209W, strain ssb2, hits give low values 0.998 | S. cerevisiae deletion strains, locus YNL233W, strain BNI4, hits give low values 1.02 | S. cerevisiae deletion strains, locus YNL248C, strain rpa49, hits give low values 0.996 | S. cerevisiae deletion strains, locus YNL250W, strain rad50, hits give low values 1 | S. cerevisiae deletion strains, locus YNL271C, strain bni1, hits give low values 0.998 | S. cerevisiae deletion strains, locus YNL298W, strain CLA4, hits give low values 1.02 | S. cerevisiae deletion strains, locus YNL307C, strain MCK1, hits give low values 1.01 | S. cerevisiae deletion strains, locus YNL322C, strain KRE1 (second series), hits give low values 0.99 | S. cerevisiae deletion strains, locus YNL322C, strain KRE1, hits give low values 1.01 | S. cerevisiae deletion strains, locus YNR049C, strain mso1, hits give low values 0.996 | S. cerevisiae deletion strains, locus YNR052C, strain pop2, hits give low values 1.02 | S. cerevisiae deletion strains, locus YOL006C, strain TOP1, hits give low values 1 | S. cerevisiae deletion strains, locus YOL012C, strain htz1 0.841 | S. cerevisiae deletion strains, locus YOL147C, strain pex11, hits give low values 0.997 | S. cerevisiae deletion strains, locus YOR001W, strain rrp6, hits give low values 0.998 | S. cerevisiae deletion strains, locus YOR061W, strain CKA2, hits give low values 1.01 | S. cerevisiae deletion strains, locus YOR069W, strain VPS5, hits give low values 1 | S. cerevisiae deletion strains, locus YOR070C, strain gyp1, hits give low values 0.995 | S. cerevisiae deletion strains, locus YOR080W, strain dia2, hits give low values 1 | S. cerevisiae deletion strains, locus YOR083W, strain WHI5, hits give low values 0.993 | S. cerevisiae deletion strains, locus YOR106W, strain vam3, hits give low values 0.999 | S. cerevisiae deletion strains, locus YOR136W, strain idh2, hits give low values 1 | S. cerevisiae deletion strains, locus YOR144C, strain elg1, hits give low values 0.99 | S. cerevisiae deletion strains, locus YOR184W, strain ser1, hits give low values 1.02 | S. cerevisiae deletion strains, locus YOR231W, strain MKK1, hits give low values 1 | S. cerevisiae deletion strains, locus YOR265W, strain rbl2, hits give low values 0.993 | S. cerevisiae deletion strains, locus YOR270C, strain vph1, hits give low values 1.08 | S. cerevisiae deletion strains, locus YOR290C, strain snf2, hits give low values 0.973 | S. cerevisiae deletion strains, locus YOR316C, strain cot1, hits give low values 0.994 | S. cerevisiae deletion strains, locus YPL051W, strain arl3, hits give low values 0.99 | S. cerevisiae deletion strains, locus YPL055C, strain LGE1, hits give low values 1.03 | S. cerevisiae deletion strains, locus YPL078C, strain atp4, hits give low values 0.994 | S. cerevisiae deletion strains, locus YPL106C, strain sse1, hits give low values 0.981 | S. cerevisiae deletion strains, locus YPL240C, strain hsp82, hits give low values 1.01 | S. cerevisiae deletion strains, locus YPL241C, strain CIN2, hits give low values 1.01 | S. cerevisiae deletion strains, locus YPL256C, strain CLN2, hits give low values 0.967 | S. cerevisiae deletion strains, locus YPR119W, strain clb2, hits give low values 1 | S. cerevisiae deletion strains, locus YPR141C, strain kar3, hits give low values 1 | S. cerevisiae deletion strains, locus YPR163C, strain tif3, hits give low values 1 | S. cerevisiae deletion strains, locus YPR167C, strain met16, hits give low values 1 | S. cerevisiae deletion strains, strain wtn01, hits give low values 1 | S. cerevisiae strains, strain wild type, hits give low values 1.02
